Out of some 2,100 compounds screened, about 320 (15%) were called active. Inconclusive results (about 52%) are left out. This is one part of the list. A number with no mark means an inactive call. Calls follow the shape of the dose curve; as a rule, active = well fitted cell-killing curve with a large enough effect; inconclusive = small, poorly fitted or top-dose-only effect, or effect the other way; inactive = flat fitted curve, though single readings scatter.
% is scaled to controls: 0 for no effect and ±100 for the full control effect; potency is read from the fitted curve at half-maximal effect.

The test in a line: Viability Counterscreen for CMV-Luciferase Assay of Inhibitors of ATXN expression. Also: nearly all actives have a fitted effect of over 55% in size. The note with it: HEK-293 CMV-luciferase cells viability, protease fluorescence, 24 h; activity change, negative = cytotoxicity: at the top concentration. A digest of the protocol:
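Dosing on CMV-luciferase HEK-293 cells for 24 hr, 37 °C. Luminescence read with SteadyGlo; cytotoxicity measured first as Gly-Phe-AFC protease fluorescence, 25 uM final substrate, 30 min.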
In general terms: A counterscreen serves to expose hits that act by an unwanted route or on another target.
For the compound `CC(=O)Nc1ccc(Nc2c3ccccc3nc3ccccc23)cc1`, the Potency is 8.91 µM (active).
Take `Clc1ccccc1C(c1ccccc1)(c1ccccc1)n1ccnc1`: the “activity change, negative = cytotoxicity” value is -14.9%.
`COc1ccc(O)c(/C=N/NC(=O)c2ccc(CSc3nc(C)cc(C)n3)cc2)c1`: the “activity change, negative = cytotoxicity” value was -10.8% [at 57.5 µM].
Turning to `O=C(CSc1n[nH]c(-c2ccccn2)n1)Nc1cccc(Cl)c1`, the Potency is 10 µM (active).
Take `CCOC(=O)c1cnc2ccc(OC)cc2c1Nc1ccc(N2CCN(C)CC2)cc1`: the “activity change, negative = cytotoxicity” value was -29.6% [at 57.5 µM].
Regarding `COc1cc(/C=C2\SC(=O)N(CC(=O)Nc3ccccc3F)C2=O)cc(Cl)c1O`, the “activity change, negative = cytotoxicity” value was 26%.
On the same count and under the same terms, next, `CCc1cc(-c2[nH]ncc2-c2ccc(OC)cc2)c(O)cc1O`: -18.3%; `COc1ccc(C(=O)/C=C/c2ccc(OC3CSC3)cc2)cc1OC`: 14.2%.
On to `NC(Cc1ccc(C(F)(F)F)cc1)c1csc(Nc2nccc(C(F)(F)F)n2)n1` (stereo unspecified), for which the “activity change, negative = cytotoxicity” value is -0.88%.
Take `CN(C)CCNC(=O)c1cccc(-c2cnc3c(NC=O)cc(-c4cccc(C(F)(F)F)c4)cn23)c1`: the Potency is 22.4 µM (active).
Same read-out and setting: next, `Cc1[nH]n(-c2cccc3ccccc23)c(=O)c1/C=N/NC(=O)c1cccc([N+](=O)[O-])c1`: 11.2 µM (active).
For `CCN(CC)CCNc1ccc(CO)c2sc3ccccc3c(=O)c12`, the Potency was 25.1 µM (active).
In the case of `COc1ccc(CC(=O)N/N=C(\C)c2ccccn2)cc1`, the Potency was 11.2 µM (active).
For the compound `CC(C)(C)OC(=O)N1CCC(c2c(C(=O)NCC3CCN(C4CCCC4)C3)cnn2-c2cccc(Cl)c2)CC1` (stereo unspecified), the “activity change, negative = cytotoxicity” value is -29.1%.
`CCOc1ccc(CCNC(=O)c2ccc(OCc3c(C)noc3C)cc2)cc1OCC`: the “activity change, negative = cytotoxicity” value was 20.1%.
In the case of `C/[N+]([O-])=C\c1cccc(OCCN2CCN(c3ncc(C(F)(F)F)cc3Cl)CC2)c1`, the “activity change, negative = cytotoxicity” value was 6.84%.
As for `CCOc1ccc(NCc2cccn2-c2nnc(N3CCC(C(=O)NCCCN4CC(C)CC(C)C4)CC3)s2)cc1` (stereo unspecified), the “activity change, negative = cytotoxicity” value was -19.6%.
Consider `COc1cccc(CC(=O)Nc2nc(-c3ccc(OC)c(OC)c3)cs2)c1`, for which the Potency was 28.2 µM (active).
With `CC(C)(C)S(=O)(=O)/C(C#N)=N/Nc1ccc(Cl)cc1`, the Potency is 25.1 µM (active).
Turning to `N=c1n(CCN2CCCCC2)c2ccccc2n1CC(O)c1ccc(Cl)c(Cl)c1` (stereo unspecified), the Potency was 20 µM (active).
Consider `O=C(CNC(=O)c1ccccc1Br)N/N=C/c1cc(Br)ccc1O`, for which the “activity change, negative = cytotoxicity” value was -27.5%.
Take `CC(=O)N1c2ccc(S(=O)(=O)N3CCC(C(=O)Nc4cccc(C(F)(F)F)c4)CC3)cc2CC1C` (stereo unspecified): the “activity change, negative = cytotoxicity” value was -28.3% [at 57.5 µM].
On to `CSc1sc(-c2nnc(SCC(=O)Nc3ccc(Cl)cc3)n2C)c2c1C=CCC2`, for which the “activity change, negative = cytotoxicity” value is -1.3%.
Still for that read-out and setting: then `N=c1ccn(CC(=O)c2ccc(-c3ccccc3)cc2)cc1`, with -17.4%; and `Cc1nn(-c2ccccc2)c(N2CCCC2)c1/C=N/NC(=O)c1cc2ccccc2cc1O`, with -4.71%.
With `COc1ccc(C(=O)c2c(C)c3ccccc3n2CC(O)CNC(C)C)cc1` (stereo unspecified), the Potency was 17.8 µM (active).
Turning to `CC(=O)Nc1ccc(CNc2nc(NC(C)C)nc3cc(-c4ccccc4)sc23)cc1`, the Potency was 25.1 µM (active).
As for `CC1CC(C)CN(CCCNC(=O)c2cc3c(s2)-c2ccccc2OC3)C1` (stereo unspecified), the “activity change, negative = cytotoxicity” value is -13.8%.
Turning to `CN1CCN(C2Cc3cc(Cl)ccc3Sc3cc(F)ccc32)CC1` (stereo unspecified), the “activity change, negative = cytotoxicity” value was -18.4%.
Consider `O=C(C1CCC(CNS(=O)(=O)c2cccs2)CC1)N1CCN(c2ccc(F)cc2)CC1` (stereo unspecified), for which the “activity change, negative = cytotoxicity” value is 3.95%.
As to `COc1cc2ccnc(Cc3cccc(OC)c3OC)c2cc1OC`, the “activity change, negative = cytotoxicity” value was 10.6% [at 57.5 µM].
On to `CCN1C(=O)/C(=C/c2nc3ccccc3c(=O)n2-c2ccccc2)c2ccccc21`, for which the Potency was 12.6 µM (active).
On the same count and under the same terms, next, `O=C(Nc1ccc[n+](CC(=O)c2cccc3ccccc23)c1)c1ccccc1`: 3.16 µM (active).
As to `COc1cc(NS(=O)(=O)c2ccc(N/C=C(\C#N)c3nc4cc(Cl)ccc4o3)cc2)nc(OC)n1`, the Potency is 14.1 µM (active).
As for `Oc1c(C(Nc2cccc(C(F)(F)F)c2)c2ccncc2)ccc2cccnc12` (stereo unspecified), the Potency is 8.91 µM (active).
For `COCCCNCCCOc1ccc(Cl)cc1C(C)(C)C`, the Potency was 25.1 µM (active).
On to `CCOC(=O)c1ccc(NC(=O)c2nc[nH]c2C(=O)N[C@H](C)c2ccccc2)cc1`, for which the “activity change, negative = cytotoxicity” value was 10.5%.
Still for that read-out and setting: then `O=c1cc(-c2c(F)c(F)c(F)c(F)c2F)oc2ccccc12`, with -23.6%; and `COc1ccccc1/C=C1\SC(=S)N(CCC(=O)NC2=NCCS2)C1=O`, with -4.03% [at 57.5 µM].
Turning to `OC[C@@H]1CN(Cc2ccc(-c3ccccc3)cc2)C[C@H](n2cnc3c(Nc4ccccc4)ncnc32)O1`, the Potency is 22.4 µM (active).
On the same count and under the same terms, next, `O=c1ccc2ccccc2c2ccccc12`: 10 µM (active).
Regarding `CN(C)CCCN(C(=O)c1ccc(S(=O)(=O)N2CCCCCC2)cc1)c1nc2ccc(Br)cc2s1`, the “activity change, negative = cytotoxicity” value is -15.8%.
The same measure, in the same setting: next, `O=C(NC(=S)N1CCN(c2ccc(F)cc2)CC1)c1cccs1`: -10.7%.
Take `Cc1cc(C)cc(OCC(=O)NNC(=S)NC(=O)C2CC2)c1`: the “activity change, negative = cytotoxicity” value was -23.3%.
Take `Cn1c(SCC(=O)N/N=C/c2ccc([N+](=O)[O-])s2)nnc1-c1ccc(Cl)cc1`: the Potency was 10 µM (active).
Consider `Clc1cccc(-c2nc(NCc3cccnc3)c3ccccc3n2)c1`, for which the “activity change, negative = cytotoxicity” value was -12.7% [at 57.5 µM].
In the case of `CC1CCN(Cc2c(C(=O)N/N=C/c3cc(Br)ccc3O)nnn2-c2nonc2N)CC1`, the “activity change, negative = cytotoxicity” value is -14%.
Still for that read-out and setting: next, `Cc1ccc(NC(=O)CSc2ccc(Br)cc2)cc1S(=O)(=O)N1CCOCC1`: -20.3% [at 57.5 µM].
With `COc1ccc(C(=O)Cn2c(C(=O)/C=C/c3ccccc3)nc3ccccc32)cc1`, the Potency was 3.16 µM (active).
For `CC1(C(=O)NCc2ccco2)CCN1C(=O)C1(c2ccccc2)CC1` (stereo unspecified), the “activity change, negative = cytotoxicity” value was -2.99%.
Same read-out and setting: then `CC(=O)c1ccc(S(=O)(=O)N2CCN(CCOc3ccc(Br)cc3)CC2)cc1`, with -20.8%.
Regarding `O=C(N/N=C/c1cc(Br)ccc1OC(=O)c1ccc(Br)cc1)c1ccncc1`, the “activity change, negative = cytotoxicity” value is 10.1% [at 57.5 µM].
With `CC(=O)NC(c1cccs1)c1cc([N+](=O)[O-])c2cccnc2c1O` (stereo unspecified), the Potency was 11.2 µM (active).
`CC(=O)c1ccc(NC(=O)COC(=O)c2c3c(nc4ccccc24)/C(=C\c2cccs2)CCC3)cc1`: the “activity change, negative = cytotoxicity” value is -7.02% [at 57.5 µM].
Same read-out and setting: next, `CCCC(=O)Nc1c(C(=O)OCC)[nH]c2ccccc12`: -10.6%; `O=C(NCC1CCCO1)c1cccc(Oc2ccc([N+](=O)[O-])cc2Cl)c1` (stereo unspecified): 12.9%.
For `O=C(c1ccco1)N(CCCN1CCOCC1)c1nc(-c2ccc(Cl)cc2)cs1`, the “activity change, negative = cytotoxicity” value is 6.96%.
Turning to `CC(NC1=CC(=O)c2cccnc2C1=O)C(O)c1ccccc1` (stereo unspecified), the Potency was 17.8 µM (active).
For `Cc1cc(Cl)c(C(=O)Nc2cccc(C(F)(F)F)c2)c(C)n1`, the “activity change, negative = cytotoxicity” value was -12.7% [at 57.5 µM].
The same measure, in the same setting: then `COc1ccc(Cl)cc1NC(=O)Nc1cccc([N+](=O)[O-])c1C`, with 2.88%.
For `CC(=O)N1c2ccc(S(=O)(=O)N3CCC(C(=O)N4CCN(c5ccc(Cl)cc5)CC4)CC3)cc2CC1C` (stereo unspecified), the “activity change, negative = cytotoxicity” value was -27.4% [at 57.5 µM].

Values taken from PubChem BioAssay AID1745849 (National Center for Advancing Translational Sciences (NCATS), 2022).
